We go through 16 compounds from PubChem BioAssay (NCATS).

“And” between values parts separate entries of the source, which are not always exact repeats. Identical values can stand only once. Values without a mark were called inactive. Results filed as inconclusive are left out. The source made the active and inactive calls. Unless noted, the call rests on the fitted dose curve; in most records, active means well fitted curve in the direction sought with a large enough effect; inconclusive means small, poorly fitted or top-dose-only effect, or another doubt; inactive means no such curve, though single readings can be large; an effect the other way counts as inactive or inconclusive. Peptide text beside a SMILES is read from it.

Sequence of Tumor necrosis factor (Homo sapiens) (P01375 whole entry, looked up): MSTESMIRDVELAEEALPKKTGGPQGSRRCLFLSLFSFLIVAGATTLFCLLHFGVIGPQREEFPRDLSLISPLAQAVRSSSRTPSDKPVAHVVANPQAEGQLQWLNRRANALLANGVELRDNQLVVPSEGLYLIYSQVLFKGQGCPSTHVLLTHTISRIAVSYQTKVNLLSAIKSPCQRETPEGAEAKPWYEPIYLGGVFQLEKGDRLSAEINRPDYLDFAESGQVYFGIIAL
Sequence of Peroxisome proliferator-activated receptor alpha (Homo sapiens) (Q07869 whole entry, looked up): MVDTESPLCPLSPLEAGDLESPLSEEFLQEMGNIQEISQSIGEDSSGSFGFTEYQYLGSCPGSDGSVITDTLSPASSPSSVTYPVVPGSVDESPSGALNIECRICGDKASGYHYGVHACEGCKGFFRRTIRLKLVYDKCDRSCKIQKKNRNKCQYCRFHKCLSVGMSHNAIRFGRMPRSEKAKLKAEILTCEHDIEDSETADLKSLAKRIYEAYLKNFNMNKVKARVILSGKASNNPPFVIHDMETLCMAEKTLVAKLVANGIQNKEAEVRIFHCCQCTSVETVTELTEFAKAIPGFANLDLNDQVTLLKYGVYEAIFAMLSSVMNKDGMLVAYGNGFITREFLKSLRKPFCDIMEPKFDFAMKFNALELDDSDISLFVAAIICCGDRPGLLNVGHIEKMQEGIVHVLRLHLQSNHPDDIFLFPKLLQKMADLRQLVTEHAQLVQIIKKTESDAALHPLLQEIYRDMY
Sequence of Nuclear receptor ROR-gamma (Homo sapiens) (P51449 whole entry, looked up): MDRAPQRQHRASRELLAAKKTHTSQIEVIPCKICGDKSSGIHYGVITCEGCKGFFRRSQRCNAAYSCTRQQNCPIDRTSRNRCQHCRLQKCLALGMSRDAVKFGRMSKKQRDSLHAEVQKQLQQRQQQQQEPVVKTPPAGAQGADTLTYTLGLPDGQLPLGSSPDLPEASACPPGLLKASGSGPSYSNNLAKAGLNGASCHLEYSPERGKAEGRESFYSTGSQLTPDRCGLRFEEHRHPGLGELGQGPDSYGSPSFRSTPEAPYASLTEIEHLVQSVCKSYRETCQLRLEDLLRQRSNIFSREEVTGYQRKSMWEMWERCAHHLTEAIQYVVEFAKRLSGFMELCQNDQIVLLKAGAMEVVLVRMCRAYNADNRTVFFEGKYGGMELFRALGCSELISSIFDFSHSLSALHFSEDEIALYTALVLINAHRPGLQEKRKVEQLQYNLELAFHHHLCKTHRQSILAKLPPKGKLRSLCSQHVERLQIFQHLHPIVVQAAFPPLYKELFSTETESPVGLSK

Test system in the first test: not listed separately
The test is described as follows: qHTS assay for small molecule disruptors of the mitochondrial membrane potential - 5 hr assay (AID 651755; calls by dose curve; further: nearly all actives have a fitted effect of over 40% in size; further: potency means the concentration at half of the fitted maximal effect). The conditions noted are these: JC-1-type ratio dye; series mostly up to 92.2 µM. Summed up: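 HepG2 cells, attached overnight at 37C, were exposed to compound or DMSO for 5 hr at 37C, 5% CO2. Mito-MPS dye was then added for 30 min, and fluorescence read at 490/535 nm (monomers) and 540/590 nm (aggregates).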
Background: In qHTS, concentration-response curves come from the screen itself.
For the compound `CN(C)c1ccc2nc3ccc(=[N+](C)C)cc-3sc2c1`, the Potency was 5.31 µM (active).

Take `COc1c2occc2cc2ccc(=O)oc12`: the Potency entry was “inactive”.

`Cc1ccc(C)c(OCCCC(C)(C)C(=O)O)c1`: the Potency entry is “inactive”.

On to `Nc1ccc(S(N)(=O)=O)cc1`, for which the Potency entry is “inactive”.

Take `NS(=O)(=O)c1cc(C(=O)O)c(NCc2ccco2)cc1Cl`: the Potency result was “inactive”.

With `CS(=O)(=O)OCCCCOS(C)(=O)=O`, the Potency result was “inactive”.

The target of a further test is Tumor necrosis factor (Homo sapiens) (UniProt P01375). Briefly: qHTS assay to identify small molecules that stimulate Tumor Necrosis Factor-alpha (TNF-alpha) secretion (AID 651757; active means well fitted curve in the direction sought with a large enough effect in the signal ratio; the % refers to the signal ratio; further: potency means the concentration at half of the fitted maximal effect). The conditions noted are these: Human cells, HTRF 665/615 ratio; series mostly up to 92.2 µM. The method in brief:
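Secreted TNF-alpha from compound-treated THP-1 cells (17 hrs, 37 C) was quantified with a homogeneous time-resolved fluorescence antibody assay.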
Take `CN(C)c1ccc2nc3ccc(=[N+](C)C)cc-3sc2c1`: the Potency was 10.6 µM (active).

Consider `CCc1nc(N)nc(N)c1-c1ccc(Cl)cc1`, for which the Potency entry is “inactive”.

With `CC(=O)Nc1ccc(O)cc1`, the Potency result was “inactive”.

As for `COc1c2occc2cc2ccc(=O)oc12`, the Potency result was “inactive”.

With `c1ccc2[nH]c(-c3cscn3)nc2c1`, the Potency result is “inactive”.

Take `CCCCC(CC)COC(=O)C(C#N)=C(c1ccccc1)c1ccccc1` (centres undefined): the Potency result is “inactive”.

With `Cc1ccc(C)c(OCCCC(C)(C)C(=O)O)c1`, the Potency result is “inactive”.

For the compound `Nc1ccc(S(N)(=O)=O)cc1`, the Potency entry is “inactive”.

For the compound `CCCc1cc(=O)[nH]c(=S)[nH]1`, the Potency result is “inactive”.

`COC(=O)[C@H](Cc1ccccc1)NC(=O)[C@@H](N)CC(=O)O` (H-Asp-Phe-OMe): the Potency entry was “inactive”.

Regarding `NS(=O)(=O)c1cc(C(=O)O)c(NCc2ccco2)cc1Cl`, the Potency entry is “inactive”.

Turning to `CS(=O)(=O)OCCCCOS(C)(=O)=O`, the Potency result is “inactive”.

Test system in the next test: not listed separately
The test is described as follows: qHTS assay to identify small molecules that stimulate interleukin-8 (IL-8) secretion (AID 651758; active means well fitted activation curve with a large enough effect in the signal ratio; the % refers to the signal ratio; further: 0% is about no effect). The conditions noted are these: HTRF ratio (665/615); series mostly up to 92.2 µM. Summed up:
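THP-1, 2000 cells/well; cpd 16 h, 37 C; add cryptate + XL665 anti-IL-8 Abs; RT 1-3 h; TR-FRET read.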
For `CCc1nc(N)nc(N)c1-c1ccc(Cl)cc1`, the result was inactive.

As to `COC(=O)[C@H](Cc1ccccc1)NC(=O)[C@@H](N)CC(=O)O` (H-Asp-Phe-OMe), the result was inactive.

Consider `CS(=O)(=O)OCCCCOS(C)(=O)=O`, for which the outcome was inactive.

Test system in another test: not listed separately
Briefly: qHTS assay for environmental chemicals that activate the Aryl hydrocarbon Receptor (AhR) signaling pathway (AID 651777). Further: nearly all actives have a fitted effect of over 15% in size. Further: potency means the concentration at half of the fitted maximal effect. On activation: % of control where 0% means no effect. The conditions noted are these: 1A2-DRE human hepatoma cells, luciferase, 24 h; activation: hits give high values. Summed up: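 1A2-DRE human hepatoma reporter line; 1,200 cells/well; cmpd or DMSO 24 h, 37 C/5% CO2; One-Glo 30 min RT; luciferase lum.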
As for `Nc1nc(Cl)nc2c1ncn2[C@H]1C[C@H](O)[C@@H](CO)O1`, the activation was 1.52%.

For `CN(C)c1ccc2nc3ccc(=[N+](C)C)cc-3sc2c1`, the activation is -2.65%.

As for `CCc1nc(N)nc(N)c1-c1ccc(Cl)cc1`, the activation is 1.47% and 0.312%.

With `CC(=O)Nc1ccc(O)cc1`, the activation was 1.7% and -0.186%.

Turning to `COc1cc(OC)c(C(=O)CCCN2CCCC2)c(OC)c1`, the activation is -1.93%.

On to `N[C@@H](Cc1cc(I)c(Oc2cc(I)c(O)c(I)c2)c(I)c1)C(=O)O`, for which the Potency is 44.7 µM (active).

For the compound `CCCCC(CC)COC(=O)C(C#N)=C(c1ccccc1)c1ccccc1` (centres undefined), the activation is 0.749%.

Turning to `Cc1ccc(C)c(OCCCC(C)(C)C(=O)O)c1`, the activation is -0.112% and 1.21%.

Regarding `CNC[C@H](O)c1ccc(O)c(O)c1`, the activation is -0.576%.

For `Nc1ccc(S(N)(=O)=O)cc1`, the activation was -0.82%.

With `CCCc1cc(=O)[nH]c(=S)[nH]1`, the activation is 0.594% and 1.79%.

Regarding `COC(=O)[C@H](Cc1ccccc1)NC(=O)[C@@H](N)CC(=O)O` (H-Asp-Phe-OMe), the activation is -1.45% and -0.834%.

As to `CS(=O)(=O)OCCCCOS(C)(=O)=O`, the activation is 2.49% and 0.0953% and 0.509%.

The next test addresses Peroxisome proliferator-activated receptor alpha (Homo sapiens) (UniProt Q07869). Briefly: qHTS assay for small molecule agonists of the peroxisome proliferator-activated receptor alpha (PPARalpha) signaling pathway (AID 651778). Further: % of control where 0% means no effect. The conditions noted are these: PathHunter PPARalpha complementation, chemiluminescence, 6 h; hits give high values. The method in brief:
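Cells plated at 2,000/well and held overnight at 37 C, 5% CO2, then compound added by pin tool for 6 hr; after PathHunter detection reagent and 60 min at room temperature, chemiluminescence from enzyme complementation was read.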
As to `Nc1nc(Cl)nc2c1ncn2[C@H]1C[C@H](O)[C@@H](CO)O1`, the max response was -0.979%.

In the case of `CN(C)c1ccc2nc3ccc(=[N+](C)C)cc-3sc2c1`, the max response was -7.81%.

Consider `CCc1nc(N)nc(N)c1-c1ccc(Cl)cc1`, for which the max response is -1.61% and -1.39%.

Take `COc1cc(OC)c(C(=O)CCCN2CCCC2)c(OC)c1`: the max response is -0.755%.

In the case of `COc1c2occc2cc2ccc(=O)oc12`, the max response is -3.1% and -0.368%.

On to `N[C@@H](Cc1cc(I)c(Oc2cc(I)c(O)c(I)c2)c(I)c1)C(=O)O`, for which the max response was -3.72%.

As for `c1ccc2[nH]c(-c3cscn3)nc2c1`, the max response is -1.63% and -0.401%.

In the case of `CCCCC(CC)COC(=O)C(C#N)=C(c1ccccc1)c1ccccc1` (centres undefined), the max response is -1.78%.

For the compound `Cc1ccc(C)c(OCCCC(C)(C)C(=O)O)c1`, the max response was 0.635% and 1.7%.

In the case of `CNC[C@H](O)c1ccc(O)c(O)c1`, the max response is -0.497%.

On to `Nc1ccc(S(N)(=O)=O)cc1`, for which the max response was 3.64%.

For the compound `CCCc1cc(=O)[nH]c(=S)[nH]1`, the max response is -4.59% and -0.354%.

For `COC(=O)[C@H](Cc1ccccc1)NC(=O)[C@@H](N)CC(=O)O` (H-Asp-Phe-OMe), the max response was -1.47% and -4.11%.

For the compound `CS(=O)(=O)OCCCCOS(C)(=O)=O`, the max response was -1.17% and -9.71% and -0.247%.

The next test addresses Nuclear receptor ROR-gamma (Homo sapiens) (UniProt P51449). Briefly: qHTS assay for small molecule antagonists of the retinoid-related orphan receptor gamma (ROR-gamma) signaling pathway (AID 651802).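 Further: CHO cells with doxycycline-induced ROR-gamma expression; luciferase reporter luminescence driven by ROR response element; on the % scale 0 is the no-effect control and ±100 the full control effect; nearly all actives have a fitted effect of over 60% in size.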 The conditions noted are these: ROR-gamma antagonist cell reporter assay; series mostly up to 92.2 µM. The method in brief:
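Antagonism is scored as a fall in luminescence from a RORE-luciferase reporter in CHO cells expressing ROR under a TET-inducible promoter, measured 16hr after doxycycline induction in the presence of compound.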
As to `c1ccc2[nH]c(-c3cscn3)nc2c1`, the result was inactive.

For the compound `Cc1ccc(C)c(OCCCC(C)(C)C(=O)O)c1`, the result was inactive.

On to `CCCc1cc(=O)[nH]c(=S)[nH]1`, for which the call was inactive.

For `COC(=O)[C@H](Cc1ccccc1)NC(=O)[C@@H](N)CC(=O)O` (H-Asp-Phe-OMe), the compound was called inactive.

For the compound `NS(=O)(=O)c1cc(C(=O)O)c(NCc2ccco2)cc1Cl`, the call was inactive.

Take `CS(=O)(=O)OCCCCOS(C)(=O)=O`: the compound was classed as inactive.
